For 12 compounds, AC50 and outcome results are on record in PubChem BioAssay (EPA / NIEHS).

Inconclusive results are not listed. The source made the active and inactive calls. The calls were made as follows, unless noted: active = hit-call score of the fitted dose curve at least 0.9, where 1 is the maximum; inactive = score below 0.9.

Test [1] can be described thus: CCTE_Simmons_MITO_basal_resp_rate: CCTE's HepG2 Seahorse XF Respirometric Screening Assay at Basal Respiratory State, Simmons Lab (AID 2284001). The conditions noted are these: actives raise or lower the signal. A digest of the protocol:
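Basal-phase OCR in HepG2 cells, read at 6-min intervals across a 72-min run, with test compound injected at 125 nM–100 uM final (7 points). Fitted both directions against DMSO; three biological replicates per concentration.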

Test [2] can be described thus: CCTE_Simmons_MITO_max_resp_rate: CCTE's HepG2 Seahorse XF Respirometric Screening Assay at Maximal Respiratory State [uncoupled], Simmons Lab (AID 2284002). As to conditions: actives raise or lower the signal. The essentials:
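Read-out is oxygen consumption rate at maximal respiration, taken after FCCP uncoupling of compound-treated HepG2 cells. Seven final concentrations from 125 nM to 100 uM were tested, each in three biological replicates.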

The nature of test [3]: CCTE_Simmons_MITO_inhib_resp_rate: CCTE's HepG2 Seahorse XF Respirometric Screening Assay at Inhibited Respiratory State [full ETC block], Simmons Lab (AID 2284006). As to conditions: actives raise or lower the signal. The essentials:
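This endpoint is the respiration rate remaining after rotenone/antimycin A block, in HepG2 cells on a Seahorse XF96. Chemicals spanned 125 nM–100 uM final, in three biological replicates. OCR was read every 6 minutes for 72 minutes and compared with DMSO vehicle.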

Test [4] in a line: CCTE_Simmons_MITO_viability: CellTiter-Glo Viability Assessment for CCTE's HepG2 Seahorse XF Respirometric Screening Assay [post-hoc], Simmons Lab (AID 2284007; active = hit-call score of the fitted dose curve at least 0.9, where 1 is the maximum;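 as to AC50: cells exposed to chemical for 90 min before the ATP read; actives lower ATP signal relative to DMSO baseline meaning reduced viability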). The essentials:
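Luciferase-coupled ATP read-out after the Seahorse run: HepG2 cells treated 90 minutes with test chemical, 7-point series of 125 nM–100 uM final, in triplicate biological runs. Vehicle DMSO; dichlone as positive control over 8 concentrations.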
On the technique in general: Cellular ATP, detected with luciferase, serves as a proxy for viable cell number.

The nature of test [5]: CCTE_Shafer_MEA_acute_spike_number: CCTE's Neural Acute Assay for Total Number of Spikes, Shafer Lab (AID 2284008).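 As to AC50: curve fitted for decrease in spike count so AC50 reflects inhibitors.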 The essentials:
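Read-out is the total spike count over 40 min, expressed as percent change from each well's own pre-treatment baseline and fitted in the loss direction against DMSO. Rat cortical neurons were exposed at 0.03-40 uM on DIV 13 or 15.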

A short description of test [6]: CCTE_Shafer_MEA_acute_firing_rate_mean: CCTE's Neural Acute Assay for Mean Firing Rate, Shafer Lab (AID 2284009).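 Also: analyzed for loss of signal so actives lower firing rate relative to DMSO.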 A digest of the protocol: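 Primary rat cortical neurons on 16-electrode MEA wells were exposed on DIV 13 or 15 to compound (0.03-40 uM). Spike counts per recording time, averaged over electrodes, were compared between 40-min baseline and 40-min post-exposure recordings as percent change.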

Test [7] can be described thus: CCTE_Harrill_HTTr_Viability_MCF7: CCTE's 6-hour Cell Viability Assessment for the High-Throughput Transcriptomics (HTTr) Platform, in MCF-7 cells cultured in DMEM + 10% fetal bovine serum, Harrill Lab (AID 2284010). The essentials: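 Propidium iodide exclusion, imaged by high-content analysis, gauged viability after a six-hour exposure across eight concentrations. Cells were MCF-7 grown in DMEM with 10% fetal bovine serum; fits run in both directions against DMSO.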

The nature of test [8]: CCTE_Harrill_HTTr_Viability_PRF_DMEM_6hr: (Pilot) CCTE's 6-hour Cell Viability Assessment for the High-Throughput Transcriptomics (HTTr) Platform, in MCF-7 cells cultured phenol red-free DMEM + 10% charcoal-stripped fetal bovine serum, Harrill Lab (AID 2283976). A digest of the protocol:
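Membrane integrity by high-content imaging of propidium iodide uptake, six hours after dosing with eight concentrations. Cells: MCF-7 grown in phenol red-free DMEM plus 10% charcoal-stripped serum; DMSO serves as baseline for bidirectional fits.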

Test [9] in a line: CCTE_Harrill_HTTr_Viability_PRF_DMEM_12hr: (Pilot) CCTE's 12-hour Cell Viability Assessment for the High-Throughput Transcriptomics (HTTr) Platform, in MCF-7 cells cultured in phenol red-free DMEM + 10% charcoal-stripped fetal bovine serum, Harrill Lab (AID 2283977). The essentials: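 Membrane integrity was scored via propidium iodide dye exclusion imaging, fitted in both directions relative to DMSO. Compounds ran as eight-point dilutions for 12 hours on MCF-7 grown in phenol red-free DMEM plus 10% charcoal-stripped serum.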

The nature of test [10]: CCTE_Harrill_HTTr_Viability_PRF_DMEM_24hr: (Pilot) CCTE's 24-hour Cell Viability Assessment for the High-Throughput Transcriptomics (HTTr) Platform, in MCF-7 cells cultured in phenol red-free DMEM + 10% charcoal-stripped fetal bovine serum, Harrill Lab (AID 2283980). A digest of the protocol: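 Propidium iodide exclusion imaged at 24 h after dosing scores viability; cells were MCF-7 grown in phenol red-free DMEM plus 10% charcoal-stripped serum, tested in eight concentrations, fitted in both directions against DMSO.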

A short description of test [11]: CCTE_Harrill_HTTr_Apoptosis_DMEM_6hr: (Pilot) CCTE's 6-hour Apoptosis Assessment for the High-Throughput Transcriptomics (HTTr) Platform, in MCF-7 cells cultured in DMEM + 10% fetal bovine serum, Harrill Lab (AID 2283981). The essentials: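 MCF-7 cells grown in DMEM + 10% FBS were exposed for 6 hours to an eight-point dilution series. CellEvent Caspase 3/7 Green signal was imaged; activity fitted bidirectionally against DMSO.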

A short description of test [12]: CCTE_Harrill_HTTr_Apoptosis_DMEM_12hr: (Pilot) CCTE's 12-hour Apoptosis Assessment for the High-Throughput Transcriptomics (HTTr) Platform, in MCF-7 cells cultured in DMEM + 10% fetal bovine serum, Harrill Lab (AID 2283982). A digest of the protocol: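 Caspase-3/7 activity was measured by high-content imaging (CellEvent Caspase 3/7 Green) after a 12-hour exposure of MCF-7 cells grown in DMEM with 10% FBS. Eight-point concentration series, fitted bidirectionally against vehicle.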

A short description of test [13]: CCTE_Harrill_HTTr_Apoptosis_DMEM_24hr: (Pilot) CCTE's 24-hour Apoptosis Assessment for the High-Throughput Transcriptomics (HTTr) Platform, in MCF-7 cells cultured in DMEM + 10% fetal bovine serum, Harrill Lab (AID 2283983). A digest of the protocol: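 Caspase-3/7 activity read by high-content imaging (CellEvent Green reagent) 24 h after dosing. MCF-7 cells grown in DMEM with 10% FBS received an eight-point concentration series; fits were bidirectional versus DMSO.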

Test [14] is described as follows: CCTE_Harrill_HTTr_Apoptosis_PRF_DMEM_6hr: (Pilot) CCTE's 6-hour Apoptosis Assessment for the High-Throughput Transcriptomics (HTTr) Platform, in MCF-7 cells cultured phenol red-free DMEM + 10% charcoal-stripped fetal bovine serum, Harrill Lab (AID 2283984). A digest of the protocol:
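Caspase-3/7 activity (CellEvent Green) read by high-content imaging 6 h after dosing, eight concentrations. Cells: MCF-7, phenol red-free DMEM with 10% charcoal-stripped serum. Curves fit both directions against DMSO.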

A short description of test [15]: CCTE_Harrill_HTTr_Apoptosis_PRF_DMEM_24hr: (Pilot) CCTE's 24-hour Apoptosis Assessment for the High-Throughput Transcriptomics (HTTr) Platform, in MCF-7 cells cultured in phenol red-free DMEM + 10% charcoal-stripped fetal bovine serum, Harrill Lab (AID 2283986). The essentials: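 Eight concentrations tested for 24 h on MCF-7 grown in charcoal-stripped serum, phenol red-free DMEM. High content imaging of CellEvent Caspase 3/7 Green signal gives apoptosis read-out, fitted both ways relative to DMSO.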

A further test concerns DIO1 (gene 1733). Description: CCTE_GLTED_hDIO1: CCTE's human Deiodinase 1 (DIO1) Inhibition Assay, Great Lakes Toxicology and Ecology Division (GLTED) Lab (AID 2283987; active = hit-call score of the fitted dose curve at least 0.9, where 1 is the maximum;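 also: isolated human DIO1 enzyme in a cell-free setup rather than cells; enzyme activity read as free iodide liberated from substrate via Sandell-Kolthoff colorimetry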). The essentials: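 Inhibition of human deiodinase 1 is scored as reduced iodide liberation after a 3 h enzyme–chemical incubation, detected colorimetrically by the Sandell-Kolthoff reaction against DMSO controls.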

In test [16] the target is Nucleoli Translocation, AR (gene 367) (UniProt P10275). In words: UPITT_HCI_U2OS_AR_TIF2_Nucleoli_Antagonist: University of Pittsburgh U2OS Androgen Receptor-Transcriptional Intermediary Factor 2 (AR-TIF2) Antagonism High Content Imaging Assay for Nucleoli Translocation (AID 2283997; active = hit-call score of the fitted dose curve at least 0.9, where 1 is the maximum). The essentials: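 Antagonism is read as loss of nucleolar AR-RFP signal relative to DHT, imaged in U2OS cells also carrying GFP-TIF2. Compounds screened at 20 uM final, 0.2% DMSO; primary actives retested in triplicate.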

For test [17] the target is unchanged. Description: UPITT_HCI_U2OS_AR_TIF2_Nucleoli_Agonist: University of Pittsburgh U2OS Androgen Receptor-Transcriptional Intermediary Factor 2 (AR-TIF2) Agonism High Content Imaging Assay for Nucleoli Translocation (AID 2283998; active = hit-call score of the fitted dose curve at least 0.9, where 1 is the maximum). The essentials: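 Readout is red (AR-RFP) fluorescence localized to nucleoli, measured by high-content imaging and analysed for increase relative to DMSO. Compound series spanned 0.195 to 50 uM final in 0.5% DMSO.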

The target in test [18] is Ratio of Nucleoli Translocation and Cytoplasm, AR (gene 367) (UniProt P10275). Description: UPITT_HCI_U2OS_AR_TIF2_Nucleoli_Cytoplasm_Ratio_Antagonist: University of Pittsburgh U2OS Androgen Receptor-Transcriptional Intermediary Factor 2 (AR-TIF2) Antagonism High Content Imaging Assay for Ratio of Nucleoli Translocation and Cytoplasm (AID 2283999; active = hit-call score of the fitted dose curve at least 0.9, where 1 is the maximum;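 also: antagonists lower the DHT-driven ratio of nucleolar to cytoplasmic red signal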). The essentials: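 High-content imaging of red fluorescence ratio, nucleoli versus cytoplasm, in U2OS expressing AR-RFP and TIF2-GFP, fitted relative to DHT. Compounds tested once at 20 uM final, then 0.195 to 50 uM final in serial dilution.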

For test [19] the target is unchanged. Description: UPITT_HCI_U2OS_AR_TIF2_Nucleoli_Cytoplasm_Ratio_Agonist: University of Pittsburgh U2OS Androgen Receptor-Transcriptional Intermediary Factor 2 (AR-TIF2) Agonism High Content Imaging Assay for Ratio of Nucleoli Translocation and Cytoplasm (AID 2284000; active = hit-call score of the fitted dose curve at least 0.9, where 1 is the maximum;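 also: hits raise the red nucleolar to cytoplasm ratio above vehicle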). The essentials: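 Compounds tested at 20 uM final in primary screen (0.2% DMSO) and 0.195-50 uM final in dose-response (0.5% DMSO). Imaging of human U2OS cells bearing RFP-AR and GFP-TIF2; endpoint is nucleoli/cytoplasm red signal ratio, positive direction relative to DMSO.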

Sequence of Nucleoli Translocation, AR (gene 367) (P10275 whole entry, looked up): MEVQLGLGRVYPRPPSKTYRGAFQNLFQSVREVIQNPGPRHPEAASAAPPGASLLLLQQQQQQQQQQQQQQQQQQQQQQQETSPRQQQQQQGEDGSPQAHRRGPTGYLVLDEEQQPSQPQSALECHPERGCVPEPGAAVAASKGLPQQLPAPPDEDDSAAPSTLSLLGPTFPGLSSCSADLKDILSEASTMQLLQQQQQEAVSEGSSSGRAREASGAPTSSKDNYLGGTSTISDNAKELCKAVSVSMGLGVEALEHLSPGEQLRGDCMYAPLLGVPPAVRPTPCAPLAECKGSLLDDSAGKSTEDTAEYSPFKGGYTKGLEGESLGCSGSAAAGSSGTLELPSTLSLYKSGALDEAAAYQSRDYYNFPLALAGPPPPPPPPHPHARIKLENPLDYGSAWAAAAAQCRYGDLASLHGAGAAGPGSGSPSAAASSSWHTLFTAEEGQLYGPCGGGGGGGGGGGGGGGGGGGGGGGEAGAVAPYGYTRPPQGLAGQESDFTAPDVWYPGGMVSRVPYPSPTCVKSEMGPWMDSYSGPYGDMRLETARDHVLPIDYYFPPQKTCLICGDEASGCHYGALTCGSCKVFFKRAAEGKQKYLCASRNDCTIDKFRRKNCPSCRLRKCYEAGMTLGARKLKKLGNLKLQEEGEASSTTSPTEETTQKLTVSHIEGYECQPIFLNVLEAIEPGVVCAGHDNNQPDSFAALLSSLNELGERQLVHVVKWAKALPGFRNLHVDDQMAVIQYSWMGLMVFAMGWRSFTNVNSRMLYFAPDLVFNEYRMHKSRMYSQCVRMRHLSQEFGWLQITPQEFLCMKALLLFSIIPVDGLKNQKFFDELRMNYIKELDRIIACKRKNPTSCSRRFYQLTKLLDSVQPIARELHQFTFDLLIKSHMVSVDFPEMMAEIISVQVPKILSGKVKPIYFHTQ
Sequence of Ratio of Nucleoli Translocation and Cytoplasm, AR (gene 367) (P10275 whole entry, looked up): as above

Turning to `OC1CCC(C2CCCCC2)CC1` (stereo not drawn), the AC50 (usually the concentration at which the activity in the assay is half-maximal) was 50 µM (active) in [1], 20 µM (active) in test [5] and 20 µM (active) in test [6]. Besides, the call in [2], in test [3], in test [4] and in test [7] was inactive.
With `CC(C)(C)c1cc(C(C)(C)C)c(O)c(C(C)(C)C)c1`, the result in test [5] and in test [6] was inactive.
Regarding `CN(C)C=O`, the compound was called inactive in test [5] and in [6].
For the compound `CCC(=C(c1ccc(O)cc1)c1ccc(OCCN(C)C)cc1)c1ccccc1`, the AC50 in test [8] is 69.8 µM (active); in [9], 73.1 µM (active); in [10], 63.6 µM (active); in [11] it was 81.2 µM (active); in [12] it was 84 µM (active); in [13] it was 82.6 µM (active). Further, the AC50 in test [14] is 76.1 µM (active); in test [15], 80.8 µM (active); in the test with DIO1 (gene 1733), 46.5 µM (active); in [17], 22.5 µM (active); in test [19] it was 26.2 µM (active). In addition, the call in test [16], in test [18], in [5], in [6] and in [7] was inactive.
Turning to `CCCOC(=O)c1ccc(O)cc1`, the AC50 in [1] is 35.8 µM (active). The result in test [2], in [3], in test [4] and in test [7] was inactive.
Regarding `Oc1cc2ccccc2c2ccccc12`, the AC50 in test [16] was 3.25 µM (active); in [18], 3.08 µM (active); in test [1] it was 28.6 µM (active); in test [3] it was 11.1 µM (active); in test [4] it was 6.92 µM (active); in test [7], 9.92 µM (active). For the same compound, the result in [17], in test [19], in [2], in [5] and in test [6] was inactive.
`CCc1nn(C2CCCCC2)c2cc(C3(C#N)CCC(C(=O)O)CC3)ccc12` (stereo not drawn): the AC50 was 15.6 µM (active) in test [1] and 25 µM (active) in test [2]. In addition, the outcome in [3], in test [4] and in test [7] was inactive.
`O=C(/C=C/c1ccc(O)cc1)CC(=O)/C=C/c1ccc(O)cc1`: the AC50 in test [16] was 16.3 µM (active). Besides, the compound was classed as inactive in [17], in test [18], in test [19] and in [7].
For the compound `N#C[C@@H]1CC(F)(F)CN1C(=O)CNC1CC2CCC(C1)N2c1ncccn1` (stereo partly drawn), the outcome in test [16], in test [17], in test [18], in test [19] and in test [7] was inactive.
As for `ClC1=C(Cl)C(Cl)(Cl)C(Cl)=C1Cl`, the AC50 in the test with DIO1 (gene 1733) is 78.5 µM (active). The outcome in test [7] was inactive.
In the case of `Cc1oc(-c2ccccc2)nc1CCOc1ccc(C[C@H](Nc2ccccc2C(=O)c2ccccc2)C(=O)O)cc1`, the outcome in [8], in test [9], in test [10], in test [11], in test [12] and in test [13] was inactive. For the same compound, the result in [14], in test [15], in [17], in test [18], in [19] and in [7] was inactive. In addition, the values for the AC50 (with DIO1 (gene 1733); in test [16]) were 72.1 µM (active) and 67.6 µM (active), respectively.
Take `CCCCC[C@H](O)CC(=O)CCc1ccc(O)c(OC)c1`: the result in test [16], in [18], in test [19] and in [7] was inactive.
